In PubChem BioAssay AID1259415 (National Center for Advancing Translational Sciences (NCATS), 2018):
The whole screen tested about 410,000 compounds, of which about 18,000 (4.4%) were called active. Another 7% or so got no clear call; they are omitted. Only a selection was taken, and actives are over-represented in it overall. Values without a mark were called inactive. No stated cut-off is given here; in the data, active means activity change below about -60%; inconclusive means no clear call, values can overlap the other calls; inactive means above about -39%.

Experiment: qHTS Assay for inhibitors of the human cytomegalovirus (HCMV)
Details: HFF cells, HCMV-luciferase reporter, 72 h; at 57.5 µM; active compounds read low
Method in brief: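 Screen run at 2 compound doses on HFFs infected with reporter HCMV, MOI 1 PFU/cell. Luciferase activity from cell lysates at 72 h post infection gave inhibition relative to buffer-only and Salinomycin wells.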
On the % scale 0 is the no-effect control and ±100 the full control effect.

SMILES | activity change, negative = inhibition
Cc1ccc(S(=O)(=O)c2nnn3c2nc(N2CCN(c4ccccc4F)CC2)c2cc(Cl)ccc23)cc1C | 11.3%
O=C1CCC(C(=O)OCC(=O)Nc2ccc(OC(F)F)cc2)=NN1 | 5.49%
CN(C(=O)CCN1C(=O)/C(=C/c2ccccc2F)SC1=S)C1CCS(=O)(=O)C1 (centres undefined) | -63.4% (active)
O=C(CN1C(=O)COc2ccc(S(=O)(=O)N3CCCCCC3)cc21)N1CCN(c2cccc(C(F)(F)F)c2)CC1 | -23.3%
Brc1ccc(-c2n(-c3ccccn3)c3ccccc3[n+]2-c2ccccn2)cc1 | -11.9%
COc1cccc(CNn2cn[nH]c2=S)c1OCc1ccccc1 | -23.6%
COc1ccc(Cn2c(=S)[nH]c3cc(C(=O)NCCCN4CCOCC4)ccc3c2=O)cc1 | -65.2% (active)
CN(CC(=O)NCc1ccc(Cl)cc1)S(=O)(=O)c1cccs1 | -18.2%
CCOc1ccc(N2C(=O)CN(c3cccc4ccccc34)C2=S)cc1 | 28.1%
Cc1cc(C)cc(NS(=O)(=O)c2ccc(-c3cc(C)no3)s2)c1 | 0%
CCCOC(=O)c1[nH]c2c(c1C)C(=O)CC(c1cccs1)C2 (centres undefined) | -91.4% (active)
CCCN1C(=O)COCc2cc(-c3cccc(CO)c3)ccc21 | 6.92%
Cc1cccc(OCC(=O)NCCNC(=O)c2cccnc2)c1 | -66.9% (active)
COc1ccc(OCC(=O)Nc2cccc(C(=O)OCc3cc(=O)n4nc(C)sc4n3)c2)cc1 | 47.5%
O=C(NCCCCc1ccccc1)C1CC(c2ccc([N+](=O)[O-])cc2)=NO1 (centres undefined) | 1.01%
O=C(Nc1cccc(Cl)c1)c1csnn1 | -2.8%
Cc1ccc(-c2nnc(SCC(=O)NCc3ccccc3)nc2-c2ccc(C)cc2)cc1 | -16.5%
CC(=O)NN1C(=O)c2ccccc2NC1c1ccccc1 (centres undefined) | 44.7%
COc1ccccc1N1CCN(CC(=O)Nc2ccnn2C2CCCC2)CC1 | -12%
CCCCOc1ccc(C(=O)Nc2cccc(-c3nc4ccccc4o3)c2C)cc1 | -17.8%
COc1cc(NC(=O)c2cc3ccc4cccnc4c3[nH]2)cc(OC)c1OC | 65%
O=C(N/N=C/c1ccc([N+](=O)[O-])o1)c1cn(-c2ccccc2)nc1-c1ccc(F)cc1 | -65.8% (active)
CN(C(=O)CSc1nc2ccccc2n1Cc1ccccc1C#N)c1ccccc1 | -3.45%
CC(=O)N1CCN(c2ccc(NCc3ccc(C(C)C)cc3)cc2)CC1 | -36.3%
